PubChem BioAssay (NCI)
Where “and” joins values, the source holds several entries; their conditions need not be identical. Equal values may be shown once. Compounds without any hit were thinned out: in the full panel of roughly 83,000, 20% have a hit.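 Method: cells in 96-well plates; compound added at one concentration; 48 h incubation; percent growth measured; values under 10 scored active.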 Calls of active or inactive are those of the source.

How the values were obtained:
Experiment in all cases: NCI-60 one-dose screen, 48 h (100 = growth as untreated, 0 = no growth, -100 = all killed)
[1] = system: HCT-15 colon; conditions: 10 µM unless noted
[2] = system: HT29 colon; conditions: 10 µM unless noted
[3] = system: SNB-75 CNS; conditions: 10 µM unless noted
[4] = system: SNB-19 CNS; conditions: 10 µM unless noted
[5] = system: U251 CNS; conditions: 10 µM unless noted
[6] = system: PC-3 prostate; conditions: 10 µM unless noted
[7] = system: SK-MEL-5 melanoma; conditions: 10 µM unless noted
[8] = system: UACC-62 melanoma
[9] = system: LOX IMVI melanoma; conditions: 10 µM unless noted
[10] = system: SK-MEL-28 melanoma; conditions: 10 µM unless noted

Measured: growth

Cc1c2c(cc3c1[nH]c1ccccc13)C=NCC2
inactive: [1] 95.1% | [2] 61.2% | [3] 84% | [4] 93.4% | [5] 92.5% | [6] 91% | [7] 88.1% | [8]; 10 µM unless noted 107% | [9] 87.4% | [10] 118%

COc1cccc(-c2cc(-c3cccs3)c(C#N)c(=O)[nH]2)c1
inactive: [1] 97.8% | [2] 116% | [3] 98.4% | [4] 99.9% | [5] 100% | [6] 103% | [7] 107% | [8]; 10 µM unless noted 96.3% | [9] 99.5% | [10] 115%

CCCCCCCCCCCCNC(=O)N[C@H](C(=O)N[C@H]1/C=C/CCNC(=O)/C=C/[C@H](C)NC1=O)C(C)C
inactive: [1] 27.9% | [2] 11.8%
active: [3] -94.9% | [4] -25.8% | [5] -95.3% | [6] -24% | [7] -100% | [8]; 10 µM unless noted -88.8% | [9] -89.2% | [10] -70.2%

CCCCCCCCCCCC1=NC(C)(C)CN1C(C)C
inactive: [1] 11.8% | [3] 52% | [4] 86.7% | [5] 37% | [6] 34.6% | [9] 34.6%
active: [2] 0.372% | [7] -24.7% | [8]; 10 µM unless noted -51.3% | [10] -54.7%

COc1cccc(/C(C)=N/NC(=O)CSc2nc3ccccc3c(=O)n2CCc2ccc(S(N)(=O)=O)cc2)c1
active: [2] 2.6% | [5] -55.4% | [6] 7.25% | [7] 1.45%
inactive: [1] 69.7% | [3] 42.1% | [4] 24.7% | [8]; 10 µM unless noted 25.1% | [9] 26% | [10] 67.5%

COC(=O)c1ccc2c(c1)nc(-c1ccc(Cl)cc1)n2-c1cc(C(C)(C)C)[nH]n1
inactive: [1] 69.5% | [2] 23% | [3] 47.3% | [4] 78.3% | [5] 38.2% | [6] 39% | [7] 25.9% | [8]; 10 µM unless noted 45.7% | [9] 44.2% | [10] 58%

COc1ccccc1CNCCCN1C(=O)c2ccc3c4c(ccc(c24)C1=O)C(=O)N(CCCNCCCN)C3=O
inactive: [3] 46% | [4] 11.9% | [6] 18.7% | [10] 22.7%
active: [1] 8.83% | [2] -31.5% | [5] -72.5% | [7] -97.8% | [8]; 10 µM unless noted -50% | [9] -7.09%

N=C(N)c1ccc(-c2ccc(-c3cccs3)s2)cc1F
active: [1] -66.8% | [2] -82.1% | [3] -96.5% | [4] -65.1% | [5] -86.6% | [6] -72.4% | [7] -98% | [8]; 10 µM unless noted -79.7% | [9] -76.7% | [10] -96%

O=C1N(Cc2ccccc2Cl)c2ccccc2C12NN=C(c1ccccc1)S2 (stereo not given)
inactive: [1] 35.3% | [2] 107% | [3] 71.8% | [4] 53% | [5] 36.1% | [6] 45.1% | [7] 53.3% | [8]; 10 µM unless noted 58.6% | [9] 42.3% | [10] 78.6%

O=C(O/C(=C/c1ccccc1)C(F)(F)F)c1ccccc1
inactive: [1] 114% | [2] 110% | [3] 92.7% | [4] 110% | [5] 102% | [6] 104% | [7] 102% | [8]; 10 µM unless noted 100% | [9] 99.1% | [10] 116%

CC(C)[C@@H]1C=C2CC[C@H]3[C@](C)(CN)CCC[C@]3(C)[C@H]2CC1
active: [2] -34.1% | [10] -82.1%
inactive: [1] 44.5% | [3] 64.8% | [4] 104% | [5] 14% | [6] 69.6% | [7] 69.3% | [8]; 10 µM unless noted 86.3% | [9] 43.6%

CCCCCCCCOC(=O)C(C)OC(=O)OCCOCCOC(=O)OC(C)C(=O)OCCCCCCCC (stereo not given)
inactive: [1] 111% | [2] 115% | [3] 102% | [4] 104% | [5] 106% | [6] 87.7% | [7] 107% | [8]; 10 µM unless noted 94.2% | [9] 101% | [10] 106%

CC(C)(C)c1cc(C[P+](c2ccccc2)(c2ccccc2)c2ccccc2)cc(C(C)(C)C)c1O
active: [2] -13.1% | [3] 2.05% | [5] 5.39% | [6] -10.5% | [7] -96.9% | [8]; 10 µM unless noted -3.2% | [9] 5.93%
inactive: [1] 23.2% | [4] 24.5% | [10] 38.4%

O=C(CSc1nnc(Cc2ccccc2Nc2c(Cl)cccc2Cl)n1-c1ccccc1)N1N=C(c2ccc3ccccc3c2)CC1c1ccc(Cl)cc1 (stereo not given)
inactive: [1] 98.9% | [2] 86.2% | [3] 81% | [4] 95.1% | [5] 98.3% | [6] 87.1% | [7] 104% | [8]; 10 µM unless noted 87.6% | [9] 94% | [10] 112%

Nc1nc(N)c2cc(NCc3ccc(Cl)c(Cl)c3)ccc2n1
active: [1] -80% | [2] -76.3% | [3] -97.1% | [4] -85.6% | [5] -94.5% | [6] -88.7% | [7] -97.5% | [8]; 10 µM unless noted -84% | [9] -80.4% | [10] -94.1%

COc1ccc(/C=C(\C#N)c2cc(OC)c(OC)c(OC)c2)cc1
active: [2] 6.29% | [7] -37.4%
inactive: [1] 15.2% | [3] 30.3% | [4] 43% | [5] 15.4% | [6] 28% | [8]; 10 µM unless noted 36.2% | [9] 27% | [10] 56.6%

Clc1ccc(C2=NN[C@H](c3cn(-c4ccccc4)nc3-c3ccccc3)C2)cc1
inactive: [1] 70.5% | [2] 69.5% | [3] 41% | [4] 76.9% | [5] 49.3% | [6] 36.7% | [7] 80.8% | [8]; 10 µM unless noted 76.5% | [9] 49.7% | [10] 39%

O=C1/C(=C/c2cc(F)cc(F)c2)Cc2cc(F)cc(F)c21
inactive: [1] 95.4% | [2] 92.3% | [3] 93.9% | [4] 86.8% | [5] 104% | [6] 88.1% | [7] 76.8% | [8]; 10 µM unless noted 85.6% | [9] 86.8% | [10] 96.7%

Cc1cc([N+](=O)[O-])c(C)cc1N
inactive: [1] 105% | [2] 92.1% | [3] 86.7% | [4] 108% | [5] 103% | [6] 88.6% | [7] 98.4% | [8]; 10 µM unless noted 95.5% | [9] 100% | [10] 103%

CC(C)=CC[C@@H]1CC2(CC=C(C)C)C(=O)C(OC3(C(=O)c4ccccc4)C(=O)C4(CC=C(C)C)C[C@@H](CC=C(C)C)C(C)(C)C(CC=C(C)C)(C4=O)C3=O)(C(=O)c3ccccc3)C(=O)C(CC=C(C)C)(C2=O)C1(C)C (stereo not given in full)
active: [1] 5.15% | [2] -16.1% | [5] 5.76% | [6] -17.3% | [7] -77.5% | [8]; 10 µM unless noted -71.3% | [9] 1.63%
inactive: [3] 37.6% | [4] 11.6% | [10] 14.9%

OCCN(CCO)c1ccc2ccccc2c1
inactive: [1] 98.4% | [2] 94.3% | [3] 88.1% | [4] 104% | [5] 104% | [6] 83.2% | [7] 100% | [8]; 10 µM unless noted 91.4% | [9] 91.4% | [10] 108%

COc1ccccc1/C=N\Nc1ccc([N+](=O)[O-])cn1
inactive: [1] 102% | [2] 107% | [3] 110% | [4] 103% | [5] 101% | [6] 98.8% | [7] 102% | [8]; 10 µM unless noted 100% | [9] 98.5% | [10] 120%

CC(C)(C)[Si](C)(C)OC1[C@@H](CNC(N)=O)O[C@@H](n2cnc3c(NC(=O)Nc4ccccc4)ncnc32)[C@H]1O[Si](C)(C)C(C)(C)C (stereo not given in full)
active: [2] -7.1%
inactive: [1] 48.3% | [3] 73.9% | [4] 88.4% | [5] 62.2% | [6] 17% | [7] 76.9% | [8]; 10 µM unless noted 83.3% | [9] 32.3% | [10] 92.7%

Cc1cc(O)c2cc3c(O)c(O)ccc3cc2c1
active: [8]; 100 µM -27.7% and -63.9%
inactive: [1] 113% | [2] 125% | [3] 127% | [4] 108% | [5] 108% | [6] 97.1% | [7] 94.8% | [8]; 10 µM 114% | [9] 112%

CN1C(=O)N(C)C2C1NN=c1s/c(=C\c3ccc(C(F)(F)F)cc3)c(=O)n12 (stereo not given)
active: [2] 9.64% | [3] 7.43% | [7] 4.36%
inactive: [1] 24.2% | [4] 30% | [5] 21.6% | [6] 18.8% | [8]; 10 µM unless noted 26.7% | [9] 36.6% | [10] 60.4%

CN(C)c1ccc(/C=C\c2cccc[n+]2C)cc1
inactive: [1] 104% | [2] 34.4% | [3] 70.1% | [4] 31.8% | [5] 33% | [6] 11% | [7] 24.2% | [8]; 10 µM unless noted 81.3% | [9] 50% | [10] 56.6%

COc1cc(C2CC(c3ccccc3)=NN2C=O)ccc1Oc1ccnc2cc(Cl)ccc12 (stereo not given)
active: [7] 1.25%
inactive: [1] 59.3% | [2] 75.9% | [3] 69.9% | [4] 71.2% | [5] 88.6% | [6] 31.4% | [8]; 10 µM unless noted 54.3% | [9] 56.6% | [10] 75.9%
